Measurements published in PubChem BioAssay AID488969 (Vanderbilt High Throughput Screening Facility, 2010).
The full ranking holds about 110,000 compounds; the median of “z-score” is about -0.1, and the highest 2% start at about 2. The full list was thinned out, with the highest values kept by preference. Activity calls are given as the source filed them.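 Rule for the calls: active = z-score in the third read window above 3 or below -3; inactive = the rest.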

The compounds below were run against Metabotropic glutamate receptor 8 (Rattus norvegicus) (UniProt P70579) (assay: mGluR8 Gi/Go-coupled signaling modulation – cell-based, rat, thallium flux, HTS, primary screen (AID 488969)). Conditions: HEK293 rat mGluR8, GIRK (G protein-gated inwardly rectifying potassium channel) thallium flux, FluoZin2; at 10 µM; stronger effect = higher value; submaximal glutamate (EC20) added with thallium.
Metabotropic glutamate receptor 8 (Rattus norvegicus), sequence (P70579 whole entry, looked up): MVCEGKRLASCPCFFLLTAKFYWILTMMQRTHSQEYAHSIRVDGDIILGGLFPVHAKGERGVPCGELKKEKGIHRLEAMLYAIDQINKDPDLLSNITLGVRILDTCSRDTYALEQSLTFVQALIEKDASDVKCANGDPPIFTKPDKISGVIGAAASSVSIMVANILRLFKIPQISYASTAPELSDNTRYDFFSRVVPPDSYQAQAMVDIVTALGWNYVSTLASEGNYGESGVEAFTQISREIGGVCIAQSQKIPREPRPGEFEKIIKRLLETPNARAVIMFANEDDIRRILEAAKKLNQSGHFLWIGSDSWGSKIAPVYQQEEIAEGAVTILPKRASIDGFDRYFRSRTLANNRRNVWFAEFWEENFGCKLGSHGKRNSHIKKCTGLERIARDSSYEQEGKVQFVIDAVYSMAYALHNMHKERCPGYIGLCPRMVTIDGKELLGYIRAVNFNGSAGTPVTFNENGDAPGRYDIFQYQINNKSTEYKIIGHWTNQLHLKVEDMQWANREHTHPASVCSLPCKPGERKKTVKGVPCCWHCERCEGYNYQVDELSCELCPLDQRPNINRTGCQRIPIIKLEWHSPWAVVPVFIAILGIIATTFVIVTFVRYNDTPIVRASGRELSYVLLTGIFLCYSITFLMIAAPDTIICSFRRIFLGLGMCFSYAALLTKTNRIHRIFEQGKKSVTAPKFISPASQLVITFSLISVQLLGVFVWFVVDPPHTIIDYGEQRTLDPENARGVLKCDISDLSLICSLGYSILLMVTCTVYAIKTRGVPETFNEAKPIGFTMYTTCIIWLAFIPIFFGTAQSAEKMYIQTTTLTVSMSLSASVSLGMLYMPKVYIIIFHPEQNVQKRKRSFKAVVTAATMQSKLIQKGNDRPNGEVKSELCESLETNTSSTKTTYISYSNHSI

SMILES | z-score
CCN1/C(=C2/OC(=S)N(C)C2=O)Sc2ccccc21 | 1.02
CCCNC(=O)C1CCN(S(=O)(=O)c2ccc(-c3nn[nH]n3)cc2)CC1 | -0.171
Cc1ccc(CNC(=O)C(=O)NCCCn2ccnc2)cc1 | -0.281
C(=C\c1cccc2ccccc12)/c1nnc(-c2cccs2)o1 | -0.201
Cc1nc(Nc2ccc(F)cc2)[nH]c(=O)c1CCC(C)C | -0.00139
CC(=O)NCCOc1ccc2oc3ccccc3c2c1 | -0.506
COc1cc(NC(=O)CS(=O)(=O)c2ccccc2)cc(OC)c1OC | 1.2
COC(=O)c1ccccc1NC(=S)NC(=O)COc1ccccc1 | 7.01 (active)
Cc1cc(N2CCC(C)CC2)n2ncc(-c3ccccc3)c2n1 | 3.32 (active)
Cc1cccc(N2CCN(C(=O)c3ccoc3C)CC2)c1C | -0.311
CCOC(=O)c1oc2ccc(S(=O)(=O)n3nc(-c4ccc(Cl)cc4)cc3N)cc2c1C | -0.324
O=C(Nc1nnc(-c2ccc(Cl)cc2)o1)c1ccccc1Br | 5.35 (active)
CC(C)NC(=O)CSCc1c(Cl)cccc1Cl | -0.342
Cc1ccc(-n2c(SCC(N)=O)nnc2-c2ccccn2)cc1 | 2.09
CC1CCCCN1CCNC(=O)c1cc2c(=O)n(C)c3ccccc3c2n1C (centres undefined) | 1.88
CCN(CC)C(=O)COc1ccc2oc(C)c(C(=O)OC)c2c1 | 3.23 (active)
CC1(C)CC(=O)C=C(NCc2ccco2)C1 | -0.0748
COC(=O)c1cc2ccccn2c2c(C(=O)OC)c(C(=O)OC)cc1-2 | 0.219
N#CCCN(Cc1ccccc1)C(=S)NC(=O)c1ccccc1 | 2.39
COc1ccc(CCC(=O)NCc2cn3ccsc3n2)cc1 | 0.0209
Cc1c(Cl)cnc(NC(=O)COC(=O)CCC(=O)c2cccs2)c1Cl | -0.28
O=C(CCSCCc1ccccn1)Nc1ccc(Br)cc1F | -0.191
COc1cccc(C(=O)NC(=S)Nc2ccc(N3CCCC3)cc2)c1 | -0.087
CCn1c(C(=O)N2CCC(C(=O)N3CCN(c4ccccn4)CC3)CC2)cc2sccc21 | 0.181
C/C(Cn1cnc([N+](=O)[O-])n1)=N\NC(=O)c1ccc(Br)cc1 | -0.261

SMILES | z-score
Nc1nc2n(n1)C(c1cccs1)CC(c1ccccc1)N2 (centres undefined) | -0.0568
COc1ccc(OCC(=O)N/N=C(\C)c2ccc(-n3ccnc3)cc2)cc1 | -0.334
CCCCn1c(N)c(C(=S)NC(=O)CC(C)(C)C)c(=O)n(C)c1=O | 9.54 (active)
CCC(C)(C)NC(=O)C(c1ccc(F)cc1)N(Cc1ccco1)C(=O)c1snc(C(N)=O)c1N (centres undefined) | -0.00804
O=C(COc1ccc2c(c1)CCC2)N1CCN(c2cccc(C(F)(F)F)c2)CC1 | -0.0515
C=CCn1c(SCc2ccccc2)nc(O)cc1=O | 2.19
O=C(CN1C(=O)c2ccccc2C1=O)Nc1sc2c(c1C(=O)NCC1CCCO1)CCC2 (centres undefined) | 4.33 (active)
CC1CCc2c(sc(NC(=O)COC(=O)c3ccccc3NCc3ccco3)c2C#N)C1 (centres undefined) | -0.152
Cc1ccc(-c2nnc3c4ccccc4c(C)nn23)cc1S(=O)(=O)N1CCN(C)CC1 | -0.999
CCOC(=O)c1c(C=O)c(C)n(Cc2ccc(Cl)cc2)c1C | 0.0766
CCn1c(-c2csc3c2CCC(C)C3)n[nH]c1=S (centres undefined) | 1.49
Cc1cc(C)c2nc(SCC(=O)NCCN3C(=O)CSC3=O)cc(C)c2c1 | -0.238
CCCCNC(=O)/C=C/c1cccs1 | -0.364
CCN(CC(=O)Nc1ccc(OC)c(OC)c1)S(=O)(=O)c1ccc(C)cc1 | 0.404
FC(F)Oc1ccc(NC(=S)NCc2ccccc2)cc1Cl | 0.178
O=c1c2c(nc3c(-c4ccccc4)c[nH]n13)CCC2 | -0.819
O=C(NC(=Nc1ccccc1)N1CCOCC1)Nc1ccccc1 | 2.94
O=C(CSCC(=O)N1CCOCC1)Nc1nc(-c2ccc3c(c2)OCO3)cs1 | 2
COc1ccc(-n2c(Cc3cccn3C)nnc2SCC(=O)NCCc2ccccc2)cc1 | -0.482
Cc1ccc(Cl)cc1NC1=NC(=S)N(C(C)C)C12CCCCC2 | 0.728
Cc1cc(N/C(=N\S(=O)(=O)c2ccc(F)cc2F)c2ccccc2)no1 | 0.0702
CCOC(=O)c1c(NC(=O)c2noc3c2CCCC3)sc(C)c1C | -0.285
COC(=O)c1sc(NC(=O)/C=C/c2ccc(C)o2)nc1C | -0.15
O=C(c1ccco1)N1CCN(S(=O)(=O)c2ccc3[nH]c(=O)oc3c2)CC1 | 0.249
CCOC(=O)NC(Nc1ccc(S(N)(=O)=O)cc1)(C(=O)OCC)C(F)(F)F (centres undefined) | 0.00287

SMILES | z-score
Cc1ccc(OC(=S)Nc2ccc(F)cc2)cc1 | 0.0616
O=C1/C(=C/c2cccnc2)SC(=S)N1c1ccc(F)cc1 | -0.12
O=C1OCCC1Sc1nc2ccccc2n1Cc1ccccc1 (centres undefined) | -1.37
CCCC(=O)Nc1ccc(C(=O)Nc2nc(CC(=O)OCC)cs2)cc1 | -0.437
COC(=O)c1sccc1NC(=O)CSc1ccccc1NS(=O)(=O)c1cc(Cl)ccc1Cl | 8.63 (active)
Cc1ccc2cccc(NC(=S)NC(=O)c3c(Br)cnn3C)c2n1 | 0.727
O=C(CCC(=O)Nc1ccccc1)NNC(=O)C(c1ccccc1)c1ccccc1 | 0.336
O=c1oc2cc(OCc3ccc(F)cc3F)ccc2cc1-c1ccc2ccccc2n1 | -0.209
COc1ccc(Cn2nnnc2C(c2ccccc2Cl)N2CCN(C3CCCC3)CC2)cc1 (centres undefined) | 1.79
Cc1cc(-c2n[nH]c(=S)n2/N=C/c2ccc(C)s2)n[nH]1 | -0.0648
Cc1cc(C)c(-n2c(C)cc(/C=C3/NC(=O)NC3=O)c2C)c(C)c1 | 2.07
Cc1ccsc1/C=N/Nc1nc(Cl)c(Cl)cc1Cl | 0.292
CCN(CC)CCCn1c(=S)[nH]c2ccc(Cl)cc2c1=O | 0.0726
COc1ccc(S(=O)(=O)N(CCN2CCOCC2)Cc2cc(OC)ccc2OC)cc1 | -0.389
Cc1cc(C)nc(/N=C(\N)Nc2ccc(F)c([N+](=O)[O-])c2)n1 | -0.14
COc1ccc(C(=O)CSc2nc3ccccc3n2CC(=O)NC(C)(C)C)cc1 | -0.144
CS(=O)(=O)c1ccc(Cl)c(S(=O)(=O)NCc2ccccc2)c1 | 0.117
COc1ccccc1OCC(=O)NNC(=S)NC(=O)c1ccco1 | 0.0517
COc1ccc(OC)c(N(CC(=O)Nc2ccc3c(c2)OCO3)S(=O)(=O)c2ccccc2)c1 | -0.348
CON(C)c1nc(OCCNC(=O)COc2ccc(Cl)cc2C)nc(N(C)C)n1 | 0.98
COCCCNC(=O)c1cc2c(=O)n(C)c3ccccc3c2n1C | -0.127
N=C1/C(=C/c2cccn2-c2ccc([N+](=O)[O-])cc2)C(=O)N=C2SC=CN12 | -0.214
O=C(CN1CCCC1)N1c2ccccc2Sc2ccccc21 | -0.191
O=C(NCc1ccc2c(c1)OCO2)C1CCN(Cc2cnn(-c3ccccc3)c2-n2cccc2)CC1 | 3.14 (active)
